Pf growth 48h: Primary qHTS for delayed death inhibitors of the malarial parasite plastid, 48 hour incubation; Potency, µM (top dose mostly 28.7 µM), hits mostly inhibitors; 5.9% of 310,000 active; AID 504832, 2011; P. falciparum luciferase growth in erythrocytes, 48 h
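Compounds are pin-transferred into medium, infected erythrocytes (2% hematocrit, 0.1% parasitemia final) are added, and plates sit one parasite generation at 37 C in 5% CO2. Detection reagent is then added and luminescence measured.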
FBPA Giardia inh: qHTS Assay for Inhibitors of Fructose-1,6-bisphosphate Aldolase from Giardia Lamblia | A8B2U2 | purified Giardia FBPA | Potency, µM (top dose mostly 59.6 µM), hits mostly inhibitors | 0.71% of 290,000 active; note: nearly all actives have a fitted effect of over 55% in size
Target sequence (A8B2U2 whole entry, looked up): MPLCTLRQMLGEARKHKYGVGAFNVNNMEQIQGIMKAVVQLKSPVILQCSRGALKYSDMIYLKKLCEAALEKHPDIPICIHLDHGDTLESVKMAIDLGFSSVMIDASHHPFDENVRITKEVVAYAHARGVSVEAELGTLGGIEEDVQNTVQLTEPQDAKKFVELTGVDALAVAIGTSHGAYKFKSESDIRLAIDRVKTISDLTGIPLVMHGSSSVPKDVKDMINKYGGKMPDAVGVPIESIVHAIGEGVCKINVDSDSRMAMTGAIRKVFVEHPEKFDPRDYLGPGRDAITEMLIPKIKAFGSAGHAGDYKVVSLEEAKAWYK
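40 nM FBPA preincubated 10 min at RT with compound (up to 57.5 uM final), then substrate plus GAPDH/TPI/NAD/arsenate coupling and diaphorase/resazurin added. Fluorescence read after 20 min at RT, 525/598 nm.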
Shiga toxin inh: A qHTS for Small Molecule Inhibitors of Shiga Toxin; Vero cells, Shiga toxin protein synthesis inhibition reporter; inhibition, % at 38.7 µM; 9.2% of 290,000 active; in the data active = inhibition mostly above about 28%, no sharp cut-off; inactive = mostly below about 43%
CHX counter: Cycloheximide Counterscreen for Small Molecule Inhibitors of Shiga Toxin; cell reporter, cycloheximide protein synthesis inhibition counterscreen; 12% of 300,000 active; max response, %; in the data active = max response mostly above about 13%, no sharp cut-off; inactive = mostly below about 14%; note: read at 38.3 µM for the half of the compounds with a filed dose
NS1 inh: qHTS Assay for Inhibitors of Influenza NS1 Protein Function; 0.4% of 270,000 active; Potency, µM (top dose mostly 46.1 µM); calls by dose curve; note: actives are rising curves; nearly all actives have a fitted effect of over 50% in size
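OD600 was taken as the measure of yeast growth restored by compound in an NS1-expressing S. cerevisiae strain. Cells had been washed out of glucose medium and diluted 1:100 into galactose -URA medium, pH 6.0.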
Pf growth 96h: Primary qHTS for delayed death inhibitors of the malarial parasite plastid, 96 hour incubation; P. falciparum luciferase reporter growth, 96 h; Potency, µM (doses to about 28.7 µM), actives largely listed as inhibitors; 6.9% of 320,000 active
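P. falciparum expressing integrated firefly luciferase, in erythrocytes at 2% hematocrit, 0.05% parasitemia, incubated with compounds 96 h at 37 C, 5% CO2. Growth inhibition read as loss of luminescence; two-generation exposure targets delayed-death apicoplast inhibitors.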
Large screens that a line does not name were inactive. Only some compounds are listed: those with a hit (about 21% of all), similar ones and a draw of the others. Unless noted, calls come from the whole dose curve; as a rule, active = well fitted curve in the direction sought with a large enough effect; inconclusive = small, poorly fitted or top-dose-only effect, or another doubt; inactive = no such curve, though single readings can be large; an effect the other way counts as inactive or inconclusive.

CC(C)n1c(C(O)c2ccc3c(c2)OCO3)nc2ccccc21 (configuration not stated)	Pf growth 48h 9.3µM
O=c1oc(-c2ccccc2NS(=O)(=O)c2ccc3ccccc3c2)nc2ccccc12	Pf growth 96h 10.4µM
Cc1cc(Cl)ccc1OCC(=O)Nn1c(C)ccc1C	Pf growth 48h inconclusive
O=C(NNC(=O)c1ncc(Cl)c(Cl)c1Cl)c1ccc(F)cc1	Pf growth 48h inconclusive (no result: FBPA Giardia inh)
CCOc1ccc(C(C(=O)NC2CCCCC2)N(C(=O)c2ccccn2)c2cccnc2)cc1 (configuration not stated)	Pf growth 48h 10µM, Pf growth 96h 15µM
O=C(NCCC1=CCCCC1)C1CC(=O)N(Cc2ccccc2)C1 (configuration not stated)	none
Cc1cc(C)cc(NC(=O)CSc2nc(N)c(NC(=O)c3ccc(Br)o3)c(=O)[nH]2)c1	Pf growth 96h inconclusive (no result: FBPA Giardia inh)
CC(=O)c1cccc(CN2CCCC(C(=O)c3ccc4c(c3)OCO4)C2)c1 (configuration not stated)	Pf growth 48h inconclusive, Pf growth 96h inconclusive
CC(=O)Nc1ccc(S(=O)(=O)N2CCC(c3nc4ccccc4[nH]3)CC2)cc1	Pf growth 48h 8.3µM (no result: Pf growth 96h)
Cc1onc(-c2ccc(Cl)cc2Cl)c1-c1csc(N/N=C/c2ccccc2)n1	Pf growth 48h 3.7µM, Pf growth 96h inconclusive
CCC(C)n1c(C)nc2c(c1=O)c1nc3ccccc3nc1n2CCC1=CCCCC1 (configuration not stated)	Pf growth 48h 13µM, Pf growth 96h 12µM (no result: FBPA Giardia inh)
Cc1ccc(-c2csc(N(CCc3ccccc3)C(=O)COc3ccccc3)n2)cc1	Pf growth 48h inconclusive, Pf growth 96h inconclusive
Cc1ccc(-c2noc(CN(C)C(=O)c3ccc(Br)o3)n2)cc1	Pf growth 96h inconclusive (no result: FBPA Giardia inh, Shiga toxin inh, CHX counter, NS1 inh)
Cc1ccc(NC(=O)c2sc3nc(CCl)[nH]c(=O)c3c2C)c(C)c1	Pf growth 48h inconclusive, Shiga toxin inh 59.5, Pf growth 96h inconclusive (no result: NS1 inh)
O=C(NCc1ccccc1Cl)c1cccc(OC2CCN(C(=O)C3CC3)CC2)c1	Pf growth 96h 8.3µM (no result: FBPA Giardia inh)
O=C(COC(=O)c1cccc2ccccc12)NCC1CCCO1 (configuration not stated)	none (no result: NS1 inh)
COc1cccc(Cn2c(=O)c(-c3cn(C)c4ccccc34)nc3cnc(OC)nc32)c1	none (no result: Pf growth 48h, Shiga toxin inh, CHX counter, NS1 inh, Pf growth 96h)
CC1CN(C(=O)CSc2cn(CC(=O)N3CCOCC3)c3ccccc23)CC(C)O1 (configuration not stated)	none
CCCCC/C=C\C[C@@H](O)/C=C/C=C\CCC(=O)O	none (no result: Pf growth 48h, Shiga toxin inh, CHX counter, NS1 inh, Pf growth 96h)
COc1ccccc1CN(C)CC(=O)Nc1ccccc1-c1ccccc1	Pf growth 48h inconclusive, CHX counter 15, Pf growth 96h inconclusive (no result: NS1 inh)
O=C(CNC(=S)N(Cc1ccccc1F)C1CCCCC1)NCCN1CCOCC1	none (no result: NS1 inh)
CCOC(=O)Cn1c2ccccc2c2nc3ccccc3nc21	CHX counter 12
CC(CCc1ccccc1)NC(=O)COC(=O)c1ccc(NC(N)=O)cc1 (configuration not stated)	Pf growth 48h inconclusive
COc1ccc([C@]23Cc4cc(OC)c(OC)cc4C(O2)C2=C(CCCC2=O)O3)cc1	Pf growth 48h inconclusive, FBPA Giardia inh inconclusive, Pf growth 96h inconclusive
O=c1c(-c2ccc(Br)cc2)[n+]([O-])c2ccccc2n1OCc1ccccc1	none
CC(=O)N1CCc2c(sc(NC(=O)CCS(=O)(=O)c3ccccc3)c2C(N)=O)C1	Pf growth 48h inconclusive
O=c1c2ccccc2nc(CN2CCOCC2)n1-c1ccccc1F	none
CN(C)CCCNS(=O)(=O)c1ccc(NC2CCCCCC2)c([N+](=O)[O-])c1	Pf growth 48h inconclusive, Pf growth 96h inconclusive (no result: FBPA Giardia inh)
O=C(Nc1nc(-c2ccc3c(c2)OCO3)cs1)C1COc2ccccc2O1 (configuration not stated)	CHX counter 16, NS1 inh inconclusive
CCCCC(c1nnnn1CC1CCCO1)N1CCN(c2ccccc2)CC1 (configuration not stated)	none (no result: NS1 inh)
COc1ccc(-c2cc(C(=O)N/N=C/c3ccc4c(c3)OCO4)c3ccccc3n2)c(OC)c1	Pf growth 48h inconclusive, Pf growth 96h inconclusive
CN(CC(=O)Nc1ccccc1Cl)C(=O)c1cccc(S(=O)(=O)N2CCN(c3ccc(F)cc3)CC2)c1	Shiga toxin inh 139.4, CHX counter 58.2, Pf growth 96h inconclusive (no result: FBPA Giardia inh)
CC(=O)Nc1ccc(OCC(=O)NCc2ccc3c(c2)OCO3)cc1	Pf growth 48h inconclusive (no result: NS1 inh)
CCCN=C1CC(C)(C)CC(=O)/C1=C(/O)CCC	none
CN(C)c1cccc(C(=O)NCC(c2ccco2)N(C)C)c1 (configuration not stated)	Shiga toxin inh 75.1, CHX counter 36.9, NS1 inh inconclusive
CSc1ccc(C(=S)N2CCCC2)cc1	CHX counter 16, Pf growth 96h inconclusive
CCn1c(/C=C/N(C(C)=O)c2ccccc2)[n+](CC)c2ccc(Cl)cc21	Pf growth 48h 2.1µM
C[C@@H]1Cc2ccccc2N1NC(=O)c1ccc(Cl)c(S(N)=O)c1 (some centres not stated)	none (no result: Shiga toxin inh, CHX counter, NS1 inh)
Cc1ccc(CCN2C(Nc3ccccc3)=NC[C@@H]2C)cc1	Pf growth 48h inconclusive (no result: FBPA Giardia inh, Shiga toxin inh, CHX counter, NS1 inh)
COc1ccccc1CNC(=O)CN1C(=O)NC2(CCCc3ccccc32)C1=O (configuration not stated)	none (no result: FBPA Giardia inh, Shiga toxin inh, CHX counter, NS1 inh)
COc1ccccc1N(CC(=O)N(CC(C)C)CC(C)C)S(=O)(=O)c1cccs1	Pf growth 48h inconclusive, Pf growth 96h inconclusive
NC[C@H]1O[C@@H](n2cnc3c(=O)[nH]c(N)nc32)[C@@H](O)[C@@H]1O	none (no result: Pf growth 48h, FBPA Giardia inh, Shiga toxin inh, CHX counter, Pf growth 96h)
CCCCCCc1cc2cc(/C(N)=N/NC(=O)c3ccncc3)c(=O)oc2cc1O	Pf growth 48h 3.3µM (no result: FBPA Giardia inh, Shiga toxin inh, CHX counter, NS1 inh)
N#CC(CC(=O)O)=C(c1ccccc1)c1ccccc1	none (no result: Pf growth 48h, FBPA Giardia inh, Shiga toxin inh, CHX counter, Pf growth 96h)
CCn1c(=O)c(=O)[nH]c2cc(C(=O)N(C)Cc3ccc(OC)c(F)c3)ccc21	Pf growth 96h inconclusive
O=C1C=C(Nc2nc(C(=O)O)cc(=O)[nH]2)c2ccccc2C1=O	none (no result: Pf growth 48h, FBPA Giardia inh, Shiga toxin inh, CHX counter, Pf growth 96h)
O=C(NCCC(=O)N1CCc2ccccc21)c1ccco1	Shiga toxin inh 75.6, CHX counter 30.0
COc1ccc(CC(=O)OCC(=O)NC(=O)NC23CC4CC(CC(C4)C2)C3)cc1	none (no result: Pf growth 48h)

Source: PubChem BioAssay
